Active and inactive are the calls of the source. Cut-off read from the data, not from the text of the source, unless noted: active = inhibition above about 80%; inactive = the rest.
Legend:
[1] = viability loss with induced miR-34 in A549 – imaging, A549 dox-inducible miR-34, nuclei and caspase counts, primary screen (AID 1347080;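 active = compounds whose cell count with miR-34 switched on is under 0.7 times the count with it off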); details: A549 miR-34 inducible, Hoechst nuclei count, 48 h
[2] = MELAS cybrid and Rieske KO viability enhancers – cell-based, MELAS cybrids, Rieske KO mouse fibroblasts, CellTiter-Glo, primary screen (AID 1508586;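 active = mean z-score across replicates of 1.96 or higher in either the MELAS or the Rieske mutant cell line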;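 note: z relative to plate mean and SD of compound and empty wells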); details: low glucose
[3] = growth inhibition, single agent or in combination, cell-based, chromothripsis tumors, cisplatin or BGB combos (AID 1671449); details: LFS_MB_P medulloblastoma cells;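 note: cells exposed for 96 hours; 0% = vehicle DMSO and 100% = killing by high DMSO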
[4] = growth inhibition, single agent and combos, cell-based, chromothripsis tumors, cisplatin or BGB combos (AID 1671450); details: HDN33 neuroblastoma cells, stronger effect = higher value;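 note: cells exposed to compound for four days; 0% = vehicle DMSO and 100% = cell killing by high DMSO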
[5] = growth inhibition, single agents and combos, ICB984, cell-based, cisplatin or BGB combos, synergistic combos for chromothripsis tumors (AID 1671451; call rule not given here;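 note: cells exposed for 96 hours before readout; 0% = vehicle DMSO and 100% = killing by high DMSO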); details: ICB984 medulloblastoma cells, drug combinations, stronger effect = higher value
[6] = growth inhibition, single agents and combos, LFS_MB_1R, cell-based, cisplatin or BGB combos, synergistic combos for chromothripsis tumors (AID 1671452); details: LFS_MB_1R medulloblastoma cells, stronger effect = higher value;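 note: cells exposed for 96 hours before readout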
[7] = growth inhibition, single agents and combos, HTB85, cell-based, BGB or cisplatin IC20 combos, synergistic combos for chromothripsis tumors (AID 1671453); details: HTB85 osteosarcoma cells, drug combinations, stronger effect = higher value;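 note: cells exposed for 96 hours before readout; 0% = vehicle DMSO and 100% = high DMSO killing control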
[8] = growth inhibition, single agents and combos, CRL2098, cell-based, BGB or cisplatin IC20 combos, synergistic combos for chromothripsis tumors (AID 1671454); details: CRL2098 osteosarcoma cells, drug combinations, stronger effect = higher value;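 note: cells exposed for 96 h before readout; 0% = vehicle DMSO and 100% = killing by high DMSO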
[9] = growth inhibition, single agents and combos, HD-MB03, cell-based, BGB or cisplatin IC20 combos, synergistic combos for chromothripsis tumors (AID 1671455; in the data active = inhibition above about 83%;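 note: 0% = vehicle DMSO and 100% = high DMSO as cytotoxic control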); details: HD-MB03 medulloblastoma cells, stronger effect = higher value
[10] = growth inhibition, single agents and combos, UWB1.289, cell-based, BGB or cisplatin combos, synergistic combos for chromothripsis tumors (AID 1671456); details: UWB1.289 ovarian carcinoma cells, stronger effect = higher value;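 note: cells exposed to compound for four days; 0% = vehicle DMSO and 100% = killing by high DMSO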
[11] = growth inhibition, single agents and combos, LFS_MB_2R, cell-based, cisplatin combos, synergistic combos for chromothripsis tumors (AID 1671457); details: LFS_MB_2R medulloblastoma cells, stronger effect = higher value;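 note: cells exposed to compound for four days before readout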
[12] = growth inhibition, MDA-MB-436, cell-based, BGB or cisplatin combos, synergistic combos for chromothripsis tumors (AID 1671458; call rule not given here;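 note: cells exposed for 96 hours; 0% = vehicle DMSO and 100% = killing by high DMSO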); details: MDA-MB-436 breast carcinoma growth inhibition, drug combinations, stronger effect = higher value
[13] = UWB1.289_BRCA1 ovarian cancer growth, cell-based, BGB or cisplatin combinations (AID 1671459); details: UWB1.289 BRCA1 ovarian carcinoma, drug combinations, stronger effect = higher value
[14] = drug combination toxicity in non-malignant astrocytes – cell-based, BGB or cisplatin IC20 combos, cytotoxicity control for chromothriptic childhood tumor combination screen (AID 1671460); details: Human astrocytes, viability inhibition, drug combinations, at 0.5 µM, stronger effect = higher value;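 note: cells exposed to compounds for 96 hours before viability readout; 0% = vehicle and 100% = killing control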
[15] = BT084 cell growth, single and combined drugs, ICGC_MB145, cisplatin and BGB IC40 combos (AID 1671461); details: BT084 medulloblastoma cells, drug combinations, stronger effect = higher value;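 note: cells exposed to drugs for 96 hours; 0% = vehicle DMSO and 100% = high DMSO full killing control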
[16] = RCMB18 cell growth, single agent and combined, cisplatin and BGB IC40 combos (AID 1671462); details: RCMB18 medulloblastoma cells, stronger effect = higher value;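 note: cells exposed to compound for four days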
[17] = CRL1545 cell growth, single agent and combined, cisplatin and BGB IC20 combos (AID 1671464); details: CRL1545 osteosarcoma cells, stronger effect = higher value;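 note: cells exposed to compound for 96 hours before readout; 0% = vehicle DMSO and 100% = high DMSO killing control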
[18] = measured here: combination with BGB IC40, at 0.05 µM
[19] = measured here: with BGB IC20 combination, at 0.5 µM
[20] = measured here: with cisplatin IC20 combination, at 0.5 µM
[21] = measured here: combination with cisplatin, at 0.5 µM
[22] = measured here: combination with cisplatin, at 5 µM

Q: With `CC(C)(C#N)c1ccc(N2C(=O)OCc3cnc4ccc(-c5cnc6ccccc6c5)cc4c32)cc1` as the molecule, how does the fold change ([1]; stronger effect = lower value, cell number ratio, induced over uninduced) read?
A: Its fold change is 0.956 (inactive).

Q: What about the fold change ([1]; measured here: relative caspase fold change +Dox/-Dox) of the same molecule?
A: Its fold change is 0.673.

Q: And the cell count ([1]; measured here: total cells with miR-34 induction, stronger effect = lower value)?
A: The cell count was 2510.

Q: And the cell count ([1]; measured here: total cells without miR-34 induction)?
A: Its cell count is 2620.

Q: And the z-score ([2]; MELAS cybrid survival, CellTiter-Glo 48 h, stronger effect = higher value)?
A: The z-score was 3.99 (active).

Q: What about the z-score ([2]; Rieske KO mouse fibroblast survival, CellTiter-Glo 72 h) of the same molecule?
A: The z-score was 2.98.

Q: What about the inhibition ([3]; at 0.5 µM, stronger effect = higher value) of the same molecule?
A: The inhibition was -21.4% (inactive).

Q: What about the inhibition ([3]; measured here: combination with BGB IC20, at 0.005 µM) of the same molecule?
A: The inhibition was -11.2%.

Q: What about the inhibition ([3]; measured here: combination with BGB IC40, at 0.005 µM) of the same molecule?
A: Its inhibition is -17%.

Q: And the inhibition [3, 18]?
A: Its inhibition is -37.9%.

Q: And the inhibition ([3]; measured here: combination with cisplatin, at 0.5 µM, stronger effect = higher value)?
A: The inhibition was -37.5%.

Q: What about the inhibition ([3]; measured here: combination with cisplatin, at 5 µM, stronger effect = higher value) of the same molecule?
A: The inhibition was -27.3%.

Q: What about the inhibition ([4]; BGB combo, at 5 µM) of the same molecule?
A: Its inhibition is 20.7%.

Q: What about the inhibition ([4]; at 0.5 µM) of the same molecule?
A: Its inhibition is 3.13% (inactive).

Q: What about the inhibition ([4]; cisplatin combo, at 5 µM) of the same molecule?
A: Its inhibition is 12.1%.

Q: And the inhibition [4, 19]?
A: The inhibition was 34.2%.

Q: What about the inhibition [4, 20] of the same molecule?
A: Its inhibition is -10.9%.

Q: What about the inhibition ([4]; single agent, at 5 µM) of the same molecule?
A: Its inhibition is 52.2%.

Q: What about the inhibition ([5]; BGB IC20 combo, at 0.005 µM) of the same molecule?
A: Its inhibition is -18.4%.

Q: What about the inhibition ([5]; BGB IC40 combo, at 0.005 µM) of the same molecule?
A: Its inhibition is -8.9%.

Q: And the inhibition ([5]; BGB IC40 combo, at 0.05 µM)?
A: The inhibition was 30.5%.

Q: What about the inhibition ([5]; at 0.5 µM) of the same molecule?
A: Its inhibition is -29.7% (inactive).

Q: And the inhibition ([5]; cisplatin combo, at 0.05 µM)?
A: Its inhibition is 28.5%.

Q: And the inhibition ([5]; cisplatin combo, at 0.5 µM)?
A: Its inhibition is -15.5%.

Q: What about the inhibition ([5]; cisplatin combo, at 5 µM) of the same molecule?
A: Its inhibition is -36.2%.

Q: What about the inhibition ([5]; measured here: 5 uM single agent, at 5 µM) of the same molecule?
A: The inhibition was -21.9%.

Q: And the inhibition ([6]; at 0.5 µM)?
A: The inhibition was -13.4% (inactive).

Q: What about the inhibition [6, 18] of the same molecule?
A: Its inhibition is -7.9%.

Q: And the inhibition [6, 21]?
A: The inhibition was -39.8%.

Q: And the inhibition [6, 22]?
A: The inhibition was 24%.

Q: What about the inhibition ([7]; at 0.5 µM) of the same molecule?
A: The inhibition was 3.37% (inactive).

Q: And the inhibition ([7]; measured here: with BGB IC20, at 0.5 µM)?
A: The inhibition was 2.55%.

Q: And the inhibition ([7]; measured here: with BGB IC20, at 5 µM)?
A: The inhibition was 14.5%.

Q: What about the inhibition ([7]; measured here: with cisplatin IC20, at 0.5 µM) of the same molecule?
A: Its inhibition is -23.6%.

Q: And the inhibition ([7]; measured here: with cisplatin IC20, at 5 µM)?
A: Its inhibition is 28.2%.

Q: What about the inhibition ([7]; single agent, at 5 µM) of the same molecule?
A: The inhibition was -10.2%.

Q: What about the inhibition ([8]; at 0.5 µM) of the same molecule?
A: The inhibition was -42.5% (inactive).

Q: What about the inhibition ([8]; measured here: combination with BGB at IC20, at 0.5 µM) of the same molecule?
A: Its inhibition is -42.2%.

Q: And the inhibition ([8]; measured here: combination with cisplatin at IC20, at 0.5 µM)?
A: Its inhibition is -56.5%.

Q: What about the inhibition ([9]; at 0.5 µM) of the same molecule?
A: The inhibition was -11.6% (inactive).

Q: What about the inhibition ([9]; measured here: combo with BGB at IC20, at 0.5 µM) of the same molecule?
A: The inhibition was -14.5%.

Q: And the inhibition ([9]; measured here: combo with cisplatin at IC20, at 0.5 µM)?
A: Its inhibition is -8.16%.

Q: And the inhibition ([10]; at 0.5 µM)?
A: The inhibition was 5.6% (inactive).

Q: What about the inhibition ([10]; measured here: inhibition with BGB combination, at 0.05 µM) of the same molecule?
A: The inhibition was -17%.

Q: What about the inhibition ([10]; measured here: inhibition with cisplatin combination, at 0.05 µM) of the same molecule?
A: Its inhibition is -6.61%.

Q: And the inhibition ([11]; at 0.5 µM)?
A: Its inhibition is -11.6% (inactive).

Q: And the inhibition [11, 21]?
A: The inhibition was -16.8%.

Q: What about the inhibition [11, 22] of the same molecule?
A: Its inhibition is -39.1%.

Q: And the inhibition ([12]; at 0.5 µM)?
A: The inhibition was -25% (inactive).

Q: What about the inhibition ([12]; measured here: BGB combination, at 0.5 µM) of the same molecule?
A: Its inhibition is -28.5%.

Q: And the inhibition ([12]; measured here: BGB combination, at 5 µM)?
A: Its inhibition is -0.266%.

Q: What about the inhibition ([12]; measured here: cisplatin combination, at 0.5 µM) of the same molecule?
A: Its inhibition is -29.7%.

Q: And the inhibition ([12]; measured here: cisplatin combination, at 5 µM)?
A: The inhibition was -3.36%.

Q: And the inhibition ([13]; BGB combination, concentration series, at 5 µM)?
A: Its inhibition is 53.9%.

Q: What about the inhibition ([13]; at 0.5 µM) of the same molecule?
A: The inhibition was 6.07% (inactive).

Q: What about the inhibition ([13]; cisplatin combination, concentration series, at 5 µM) of the same molecule?
A: The inhibition was 99.8%.

Q: What about the inhibition [14] of the same molecule?
A: The inhibition was -4.16% (inactive).

Q: What about the inhibition ([14]; measured here: combo with BGB IC20) of the same molecule?
A: Its inhibition is -12.4%.

Q: And the inhibition ([14]; measured here: combo with cisplatin IC20)?
A: Its inhibition is -5.44%.

Q: What about the inhibition ([15]; at 0.5 µM) of the same molecule?
A: The inhibition was -28.9% (inactive).

Q: What about the inhibition ([15]; cisplatin combination, at 0.5 µM) of the same molecule?
A: The inhibition was -2.27%.

Q: What about the inhibition ([15]; cisplatin combination, at 5 µM) of the same molecule?
A: Its inhibition is 60.4%.

Q: What about the inhibition ([15]; measured here: BGB IC40 combination 0.05 uM, at 0.05 µM) of the same molecule?
A: The inhibition was -35.6%.

Q: What about the inhibition ([15]; single agent, at 5 µM) of the same molecule?
A: Its inhibition is 4.04%.

Q: And the inhibition ([16]; at 0.5 µM)?
A: Its inhibition is -2.14% (inactive).

Q: And the inhibition ([16]; cisplatin combo, at 5 µM)?
A: The inhibition was 20.5%.

Q: What about the inhibition ([16]; measured here: BGB IC40 combination, at 0.05 µM) of the same molecule?
A: Its inhibition is -35.7%.

Q: What about the inhibition [16, 21] of the same molecule?
A: Its inhibition is 7.95%.

Q: What about the inhibition ([16]; single agent, at 5 µM) of the same molecule?
A: The inhibition was 19.4%.

Q: What about the inhibition ([17]; at 0.5 µM) of the same molecule?
A: The inhibition was 0.16% (inactive).

Q: And the inhibition [17, 19]?
A: Its inhibition is -15%.

Q: What about the inhibition [17, 20] of the same molecule?
A: The inhibition was 5.66%.

Q: What about the inhibition ([17]; single agent, at 0.05 µM) of the same molecule?
A: The inhibition was -4.01%.

Q: And the inhibition ([17]; single agent, at 5 µM)?
A: The inhibition was 26.5%.
